TAR Tat displ: HIV-1 TAR-Tat binding disruption; HIV-1 TAR RNA, Tat peptide displacement FRET; active compounds read high; z-score (concentration not given with the values); 100,000 tested, 0.6% active; active = z-score of 3 or more in at least 2 runs
CDC25B CDK2 inh: human CDC25B-CDK2/CyclinA binding inhibition; HTRF CDC25B-CDK2/CyclinA binding, anti-His/anti-Flag; active compounds read high; 94,000 tested, 0.72% active; z-score (test concentration not listed); in the data active = z-score above about 3.2
Starred values were filed as active, the others as inactive; nt = no result given. Shown are actives, neighbours in structure and some others; about 0.9% of the full set was active somewhere.

SMILES	TAR Tat displ	CDC25B CDK2 inh
Cc1sc(-n2cccc2)c(C(C)NC(=O)Nc2cc(F)ccc2F)c1C (centres undefined)	-0.21	-1.29
CC(C)NC(=O)c1ccc2c(c1)CCN2S(C)(=O)=O	1.49	-0.84
OC(CN1CCOCC1)Cn1nnnc1-c1ccccc1 (centres undefined)	1.23	-0.99
COc1ccc(-c2noc(-c3nnn(-c4ccc(C)c(C)c4)c3N)n2)cc1	4.68*	nt
O=C(O)c1ccc2c(c1)[C@@H]1C=CC[C@@H]1[C@H](c1cccc(C(F)(F)F)c1)N2	nt	-0.52
Cc1occc1-c1nnc2sc(/C=C/c3ccccc3Cl)nn12	7.7*	1.22
Cc1ccc(C2NC(=O)c3n[nH]c(-c4ccco4)c32)cc1 (centres undefined)	-3.48	-0.08
COc1cc(C2C3=C(Nc4nc(N)[nH]c(=O)c42)c2ccccc2C3=O)ccc1O (centres undefined)	5.64*	2.72
CC(=O)Nc1ccc(-n2nncc2-c2ccco2)cc1	1.3	nt
CC(c1ccccc1)N(Cc1ccco1)S(=O)(=O)c1ccc2c(c1)C(C)(C)C(=O)N2C (centres undefined)	0.48	nt
O=C1CC(c2ccco2)Cc2[nH]c(=O)c(-c3nc(-c4ccc(Br)cc4)cs3)cc21 (centres undefined)	3.74*	8.16*
O=C(NCc1ccccn1)C1c2ccccc2C(=O)N(C2CCCC2)C1c1cccs1 (centres undefined)	-0.65	nt
O=c1cc(-c2ccc(O)c(O)c2)oc2cc(O)c([C@@H]3O[C@H](CO)[C@@H](O)[C@H](O)[C@H]3O)c(O)c12	26.5*	nt
COc1cc(Br)c(CC2c3cc(OC)c(OC)cc3CCN2C)cc1OC (centres undefined)	0.98	nt
CCCS(=O)(=O)N1CCCc2ccc(NS(=O)(=O)c3cc(F)ccc3F)cc21	7.25*	nt
CCOCCCNc1cc(N2CCOCC2)c2noc3c2c1C(=O)c1ccccc1-3	6.83*	0.63
N#CC1=C2SCN(CCN3CCOCC3)CN2C(=O)CC1c1ccc(F)cc1 (centres undefined)	1.69	0.4
CC(=O)NC1C(OC2OC(CC(O)C3OC(n4ccc(=O)[nH]c4=O)C(O)C3O)C(O)C(O)C2NC(=O)/C=C\CC(C)C)OC(C)C(O)C1O (centres undefined)	-0.38	nt
CC1Cc2cc(S(=O)(=O)CCC(=O)Nc3cccnc3)ccc2N1C(=O)C1CC1 (centres undefined)	-0.69	nt
O=C(CSc1nnc(-c2ccco2)c(-c2ccco2)n1)Nc1cnc2ccccc2c1	25.5*	0.46
Cc1cccn2c(=O)c3cc(C(=O)Nc4ccc(S(N)(=O)=O)cc4)n(C)c3nc12	43.2*	nt
Clc1ccc(-c2nnc(-c3ccccc3)o2)cc1	-1.05	-2.71
O=C(CCS(=O)(=O)c1cccc2nsnc12)Nc1ccccc1Cl	0.41	0.86
CC1CN(C)C(C)C(/C=C(/C#N)C(N)=S)C1=O (centres undefined)	nt	7.89*
COc1ccc(Nc2nc(-c3cc4c(ccc5ccccc54)oc3=O)cs2)cc1	nt	10.4*
SMILES	TAR Tat displ	CDC25B CDK2 inh
O=C1CN(Cc2ccc(Br)cc2)S(=O)(=O)c2ccccc2N1Cc1ccc(F)cc1	0.71	nt
O=C(C1COc2cc(S(=O)(=O)N(Cc3ccco3)C3CCCCC3)ccc2O1)N1CCCCC1 (centres undefined)	0.27	nt
O=C(COc1ccccc1CSc1ccc(Cl)cc1)N/N=C\c1cccs1	nt	0.62
Cc1cccc(C2C(C#N)=C3N=C(N)c4ccccc4N3C3=C2C(=O)CCC3)c1 (centres undefined)	1.04	-1.55
COc1ccc(-c2cc3c4c(C)n(Cc5ccc6c(c5)OCO6)c(C)c4c(C)nn3c2)cc1	-0.06	-1.71
COCCCNC(=O)Cc1sc(C)nc1-c1cccs1	-0.99	-1.39
O=c1[nH]c(SCc2c(F)cccc2Cl)nc2c1CCC2	8.61*	-1.86
COc1ccc(Cl)cc1NC(=O)CSc1nn2c(=O)c(C)nnc2s1	1.43	nt
COCCCN1CCn2c(nc3cc(NC(=O)NC4CCCCC4)ccc32)C1	-8.88	0.2
CCN(CC)CCCNc1cnnc2c(Cl)cccc12	0.08	nt
O=C(COc1ccc(Cl)cc1[N+](=O)[O-])N/N=C/c1ccc(-c2cccc(C(=O)O)c2)o1	nt	-2.14
CC(=O)Nc1ccc(S(=O)(=O)NCc2cc(F)cc3c2OCOC3)cc1Cl	nt	3.46
CC(C)(C)OC(=O)N1C(C(=O)O)COC1(C)C (centres undefined)	nt	-2.1
COc1ccc(-n2c(=O)[nH]c(=O)c3sc(N)nc32)cc1	7.27*	0.15
Cc1cc(C(=O)C(=O)Nc2nnc(-c3ccco3)s2)c(C)n1-c1ccc(Cl)cc1	19*	-1.33
O=C1NC(c2cccnc2)c2c1n[nH]c2-c1ccco1 (centres undefined)	-5.49	8.87*
CCOC(=O)C1CCCN(c2cc(NCCO)c3c4c(onc24)-c2ccccc2C3=O)C1 (centres undefined)	8.83*	0.97
COc1ccccc1C1Oc2ccccc2C2CC(c3cccnc3)=NN21 (centres undefined)	3.47*	-0.43
c1ccc(-n2nnnc2Oc2cccc(CNCc3cccnc3)c2)cc1	21*	nt
CCCCNC(=O)CCc1c(C)nc2ncnn2c1C	nt	-0.68
Cc1ccc(-c2csc3ncn(Cc4ccc(F)cc4)c(=O)c23)cc1F	0.91	0.76
COc1cccc(C2N3CC4(C)CN2CC(c2ccccc2)(C3)C4=O)c1O (centres undefined)	4.24*	-2.24
CCN(CCNC(=O)Cn1nc(C)n2c(cc3sccc32)c1=O)c1ccccc1	1.36	-1.08
COCCn1c(C)cc(C(=O)C(=O)Nc2nnc(-c3cccs3)s2)c1C	2.85	-2.33
CCc1ccc(NS(=O)(=O)c2ccc3c(c2)N(C)CCO3)cc1	0.62	nt
SMILES	TAR Tat displ	CDC25B CDK2 inh
C=CCN1C(=O)C2(/C(=C(/O)c3ccc(Cl)cc3)C(=O)C(=O)N2CCCOC)c2ccccc21 (centres undefined)	1.75	0.25
CCSc1ncc2c(=O)n(CC(=O)N3CCc4ccccc43)cnc2n1	9.7*	nt
c1ccc(-n2cnc3cc(NCc4ccco4)ccc32)cc1	-0.51	3.31
COc1ccc(OC)c(C2CC(=O)N3CN(c4ccc(Br)cc4)CSC3=C2C#N)c1 (centres undefined)	-0.7	4.52*
Cn1cc(C(=O)NCCC2=CCCCC2)c2c3ccccc3n(C)c2c1=O	nt	-0.5
O=C(Nc1ccc2oc(-c3ccc(F)cc3)nc2c1)c1ccc([N+](=O)[O-])o1	2.36	0.59
CCOC(=O)C1CCCN(C(=O)c2sc3nc(C)nc(N4CCC(C)CC4)c3c2C)C1 (centres undefined)	nt	-0.42
COc1ccccc1-c1nnc2sc(-c3ccccc3Cl)nn12	2.51	-2.16
CN(Cc1ccccc1)c1nnc(NC(=O)Nc2ccc3c(c2)OCCO3)s1	3.63	-0.57
Oc1ccccc1Nc1nc(NCc2ccco2)c2ccccc2n1	8.74	-1.23
Cc1ccc(Cn2c(/C=C/c3ccco3)nc3ccccc32)cc1	-0.25	3.56*
CCN(CC)C(=O)c1sc(NC(=O)c2cc(-c3ccc(C)o3)nc3ccccc23)c(C(N)=O)c1C	8.51*	0.85
O=C(O)c1ccc2c(c1)[C@@H]1C=CC[C@@H]1[C@H](c1cccc(Cl)c1)N2	nt	0.38
O=C(NCCN1CCN(c2ccccc2)CC1)Nc1ccc(F)cc1F	7.7*	-2.04
Cc1ccc(-c2nc(SCC(=O)N3CCC(C)CC3)n3[nH]c(=O)cc3n2)cc1	3.55	nt
c1csc(-c2nn3cnnc3s2)c1	0.39	-0.82
O=C(O)c1ccc2c(c1)C1C=CCC1C(c1ccc(Cl)cc1)N2 (centres undefined)	18.5*	-0.83
O=C(O)c1cccc(-c2nc3ccccc3[nH]2)c1	nt	-2.07

High-throughput results: PubChem, Center for Chemical Genomics, University of Michigan
